Screening results: PubChem BioAssay, National Center for Advancing Translational Sciences (NCATS)
Most compounds without a hit are left out; they make up all but 21% or so of the library.
CHX counter: affects cycloheximide protein synthesis inhibition readout, counter-screen; max response, %; cell reporter, cycloheximide protein synthesis inhibition counterscreen; hit rate 12% among 300,000; in the data active means max response mostly above about 13%, no sharp cut-off; inactive means mostly below about 14%; further: read at 38.3 µM for the half of the compounds with a filed dose
SARS PLP yeast: inhibitors of SARS-CoV papain-like protease in yeast | S. cerevisiae expressing SARS-CoV PLpro, growth rescue | Potency, µM (doses to about 32.9 µM), hits mostly activators | hit rate 0.19% among 330,000; calls by dose curve; further: nearly all actives have a fitted effect of over 55% in size
Pf growth 96h: P. falciparum growth inhibition at 96 hour, primary screen for plastid delayed-death inhibitors. Potency, µM (doses to about 28.7 µM), most hits filed as inhibitors. hit rate 6.9% among 320,000. AID 504834. P. falciparum luciferase reporter growth, 96 h
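Compounds incubated with erythrocytes infected by luciferase-expressing P. falciparum (2% hematocrit, 0.05% parasitemia final) for 96 hours, 37 C in 5% CO2. Growth inhibition scored as decreased luciferase luminescence.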
Shiga inhibitor: inhibitors of Shiga toxin in Vero cells; inhibition, % at 38.7 µM; Vero cells, Shiga toxin protein synthesis inhibition reporter; hit rate 9.2% among 290,000; in the data active means inhibition mostly above about 28%, no sharp cut-off; inactive means mostly below about 43%
NS1 inh: inhibitors of influenza NS1 protein function; Potency, µM (doses to about 46.1 µM); hit rate 0.4% among 270,000; calls by dose curve; further: actives are rising curves; nearly all actives have a fitted effect of over 50% in size
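In this qHTS, NS1 from influenza A is expressed in budding yeast, where it slows growth. Cells are switched from glucose to 2% galactose medium (pH 6.0, -URA), treated with compound, and growth recovery is read at OD600.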
Pf growth 48h: P. falciparum growth inhibition at 48 hours (one generation); P. falciparum luciferase growth in erythrocytes, 48 h; Potency, µM (highest dose often 28.7 µM), hits mostly inhibitors; hit rate 5.9% among 310,000; AID 504832
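Cell-based growth assay: transgenic P. falciparum expressing firefly luciferase, cultured in red cells within RPMI 1640 containing 0.5% w/v Albumax, 24 mM bicarbonate and gentamycin. A drop in luciferase activity indicates inhibition.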
Large screens that a line does not name were inactive. Unless noted, the call rests on the fitted dose curve; in most records, active means well fitted inhibition curve with a large enough effect; inconclusive means small, poorly fitted or top-dose-only effect, or another doubt; inactive means no such curve, though single readings can be large or run the other way.

Clc1cccc(-c2ccc(/C=N/n3cnnc3)o2)c1Cl	none
CC(C)n1cc(/C=N/NC(=O)COc2cccc3cccnc23)c2ccccc21	Pf growth 96h 8.3µM, Pf growth 48h inconclusive
O=C(c1cccc(S(=O)(=O)N2CCCc3ccccc32)c1)N1CCN(c2ccccc2)CC1	none (no result: CHX counter, Pf growth 96h, Shiga inhibitor, NS1 inh, Pf growth 48h)
CN(C)CCCn1c(=O)n(CCc2ccccc2)c(=O)c2c3c(sc21)CCCCC3	Pf growth 96h inconclusive, Pf growth 48h inconclusive
Nc1ccc(/C=C/c2ccc3ncccc3c2)cc1	CHX counter 38, Shiga inhibitor 85
CCc1nc2cc3sc(CC)nc3cc2s1	CHX counter 25, Pf growth 96h inconclusive, Shiga inhibitor 74 (no result: NS1 inh)
COCC(C)n1c(=O)sc2ccccc2c1=O (stereo not given)	none (no result: NS1 inh)
CCc1ccccc1NC(=O)c1ccc(-c2csc(C)n2)cc1	CHX counter 27.2, Shiga inhibitor 53.2
Cc1ccsc1C(=O)Nc1ccccc1N1CCCC1	Pf growth 96h inconclusive, Pf growth 48h inconclusive (no result: CHX counter, Shiga inhibitor, NS1 inh)
Cc1ccc(O)c(NC(=O)C2CCCN2C(=O)OCc2ccccc2)c1 (stereo not given)	Pf growth 96h inconclusive, Pf growth 48h inconclusive
COc1cc(/C=C2/C(=N)N3C=CSC3=NC2=O)ccc1OCCCOc1c(C)cccc1C	none
COc1ccccc1-n1c(SCC(N)=O)nc2sc3c(c2c1=O)CCC3	none
Cc1cc(NC(c2cccnc2)c2ccc3cccnc3c2O)no1 (stereo not given)	SARS PLP yeast 7.1µM, Pf growth 96h 4.1µM, Pf growth 48h 2.1µM
CC(C)(C)NC(=O)NC(=O)CN1CCN(S(=O)(=O)c2ccc3c(c2)CCCC3)CC1	Pf growth 96h 7.4µM, Pf growth 48h 9.3µM (no result: CHX counter, Shiga inhibitor, NS1 inh)
COc1ccccc1OCCNC(=O)c1cc(F)c(F)cc1Cl	CHX counter 30, Pf growth 96h inconclusive, Shiga inhibitor 25
CC12CCC(=O)N1C(C(=O)Nc1ccccc1N1CCOCC1)CS2 (stereo not given)	none
COc1cc([N+](=O)[O-])ccc1NC(=O)NCc1ccco1	none
COc1ccccc1CNC(=O)CN(C)S(=O)(=O)c1ccc2c(c1)n(C)c(=O)c(=O)n2C	Pf growth 96h inconclusive, Pf growth 48h inconclusive
Cc1cccc(N(CC(=O)NC2CCCCC2)C(=O)CCCC(=O)Nc2ccccn2)c1	Pf growth 48h 12µM
O=C(CCS(=O)(=O)c1ccc(Cl)cc1)Nc1nnc(-c2cccs2)o1	Pf growth 48h inconclusive (no result: CHX counter, Shiga inhibitor, NS1 inh)
Brc1cccc(OCCCNC2CCCC2)c1	Pf growth 96h 12µM, Pf growth 48h inconclusive
Cn1cc(C(=O)N2CCN(c3ccccc3)CC2)c(=O)c2cc(S(=O)(=O)N3CCOCC3)ccc21	Pf growth 96h inconclusive
O=c1[nH]c2ccccc2n1CCCN1CCN(C(c2ccccc2)c2ccccc2)CC1	Pf growth 96h 12µM, Pf growth 48h 12µM
CC1CCCN(C(=O)C2CCN(S(=O)(=O)c3ccccc3)CC2)C1 (stereo not given)	none (no result: CHX counter, Pf growth 96h, Shiga inhibitor, NS1 inh, Pf growth 48h)
COc1ccc(NC(=O)Nc2nnc(C(C)C)s2)cc1	CHX counter 42, Shiga inhibitor 62
CCOC(=O)C1(C)C=C(Nc2ccc(O)cc2)C(=O)N1c1ccc(O)cc1 (stereo not given)	Pf growth 96h 10µM, Pf growth 48h 12µM
CCCCN1C(=O)N(c2nnc(C(C)(C)C)s2)C(O)C1c1ccc(C)cc1 (stereo not given)	CHX counter 17, Pf growth 96h 10µM, Pf growth 48h 8.3µM
CC(=O)c1sc(C(C)(C)C)cc1NC(=O)CCC(=O)O	none
CC(=O)Nc1ccc(OCc2cnc(Cl)s2)cc1	CHX counter 25
COc1ccc(C(=O)COC(=O)Cn2[nH]c(=O)c3ccccc3c2=O)c(OC)c1	none (no result: CHX counter, Shiga inhibitor, NS1 inh)
C=CCc1cccc(CNc2nc3ccccc3n2CCC)c1O	Pf growth 48h 12µM (no result: Pf growth 96h)
COc1ccc(NC(=O)Cn2c3ccccc3c3nc4n(c(=O)c32)CCS4)cc1	none (no result: NS1 inh)
Cc1cc(=O)[nH]c2cc3oc4ccccc4c3cc12	none (no result: CHX counter, SARS PLP yeast, Pf growth 96h, Shiga inhibitor, Pf growth 48h)
O=C(Cc1ccccc1F)Nc1nc2ccccc2[nH]1	CHX counter 24
CC(C)C[C@H](NC(=O)c1[nH]cnc1C(=O)N[C@@H](C)c1ccccc1)C(=O)OCc1ccccc1	Pf growth 96h 5.86µM, Pf growth 48h 8.28µM
O=C(Nc1cc(Br)ccc1O)c1cc(-c2ccccc2)on1	CHX counter 14, Pf growth 96h inconclusive, Pf growth 48h 2.1µM
COc1cc(OC)c(C(=O)OCC(=O)NCC2CCCCC2)cc1OC	none (no result: CHX counter, Shiga inhibitor, NS1 inh)
